Bioassay records: PubChem BioAssay, The Scripps Research Institute Molecular Screening Center
pPAFAH FP inh = pPAFAH (human) enzyme inhibition; inhibition, % at 3.39 µM; Q13093; 1.5% of 330,000 active; recombinant pPAFAH, FP-rhodamine probe fluorescence polarization;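 active = inhibition above the mean inhibition across the screen plus 3 SD, cut at about 25% in these data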;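 also: inhibitors block binding of the rhodamine activity-based probe so polarization drops; 0% = enzyme with DMSO and 100% = wells lacking pPAFAH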
PAFAH1B2 FP inh = PAFAH1B2 (human) inhibition | P68402 | recombinant PAFAH1B2, FP-rhodamine activity probe, fluorescence polarization | inhibition, % at 3.39 µM | 1.2% of 340,000 active | AID 492953;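 active = inhibition above the mean of all tested compounds plus 3 SD, cut at about 24% in these data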;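 also: 0% = enzyme with DMSO and 100% = wells lacking PAFAH1B2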
PAFAH2 FP inh = PAFAH2 (human) inhibition | AID 492956 | inhibition, % at 3.39 µM | 0.99% of 340,000 active | recombinant PAFAH2, FP-rhodamine activity probe, fluorescence polarization;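 active = inhibition above the mean over all tested compounds plus 3 SD, cut at about 30% in these data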;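 also: inhibitors block probe labeling of enzyme so polarization drops; 0% = enzyme with DMSO and 100% = wells lacking PAFAH2 protein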
PP1 counter = counter-screen for PP5 inhibitors: inhibitors of human PP1-alpha; P62136; inhibition, % at 6.7 µM; purified PP1alpha, OMFP fluorescence; 0.9% of 320,000 active;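 active = inhibition above the mean inhibition of all tested compounds plus 3 SD, computed separately for each screening campaign, cut at about 15% in these data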
Target sequence (P62136 whole entry, looked up): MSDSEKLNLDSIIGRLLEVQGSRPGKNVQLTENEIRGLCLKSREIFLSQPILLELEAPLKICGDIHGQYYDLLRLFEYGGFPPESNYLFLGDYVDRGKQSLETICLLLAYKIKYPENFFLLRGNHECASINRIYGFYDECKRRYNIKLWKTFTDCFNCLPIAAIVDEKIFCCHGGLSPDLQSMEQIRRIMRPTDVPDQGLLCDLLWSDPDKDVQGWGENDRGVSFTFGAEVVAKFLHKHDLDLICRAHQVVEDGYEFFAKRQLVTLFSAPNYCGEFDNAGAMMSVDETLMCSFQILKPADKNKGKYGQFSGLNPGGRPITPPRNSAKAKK
PAFAH1B3 inh = blocks human PAF acetylhydrolase 1B catalytic subunit 3. Q15102. recombinant PAFAH1B3, FP-rhodamine probe, fluorescence polarization. inhibition, % at 3.39 µM. 0.28% of 340,000 active. AID 492972;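 active = inhibition above the screen-wide average of all tested compounds plus 3 SD, cut at about 25% in these data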;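 also: 0% = enzyme with DMSO only and 100% = wells lacking PAFAH1B3 protein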
Target sequence (Q15102 whole entry, looked up): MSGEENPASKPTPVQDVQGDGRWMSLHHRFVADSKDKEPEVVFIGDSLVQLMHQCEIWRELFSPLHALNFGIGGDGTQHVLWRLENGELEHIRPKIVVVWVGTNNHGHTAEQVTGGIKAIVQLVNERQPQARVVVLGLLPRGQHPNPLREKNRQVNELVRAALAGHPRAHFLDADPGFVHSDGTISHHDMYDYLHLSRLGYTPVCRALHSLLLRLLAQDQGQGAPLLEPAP
PP5 primary = PP5 (human) phosphatase inhibition; P53041; purified PP5c, OMFP substrate fluorescence; inhibition, % at 6.7 µM; 0.18% of 320,000 active;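 active = inhibition above the campaign's mean inhibition across all tested compounds plus 3 SD, cut at about 9.5% in these data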;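 also: 0% = DMSO only and 100% = 100 µM cantharidin control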
PAFAH2 FP conf = confirmation of human PAFAH2 inhibitors | inhibition, % at 3.39 µM | recombinant PAFAH2, FP-rhodamine activity probe, fluorescence polarization | 65% of 2,300 active | shares compounds with PAFAH2 FP inh | AID 493030;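 active = mean inhibition over three repeats above a set limit taken from the earlier primary screen, cut at about 30% in these data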;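 also: inhibitor blocks binding of rhodamine activity probe so polarization falls; 0% = enzyme with DMSO and 100% = wells lacking PAFAH2 protein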
Active calls of the source: *; . = no result given. In the library only some 3.4% were active in any assay of this set; here they are far more common.

SMILES | pPAFAH FP inh | PAFAH1B2 FP inh | PAFAH2 FP inh | PP1 counter | PAFAH1B3 inh | PP5 primary | PAFAH2 FP conf
CCCNC(=O)Cn1cnc2sc(C(=O)Nc3cc(OC)c(OC)c(OC)c3)c(C)c2c1=O | 2.5 | 4.8 | 2.5 | 1.4 | 4.1 | 2.6 | .
Cc1ccc(C(=O)OCC(=O)c2ccc(Br)cc2)cc1S(=O)(=O)N1CCOCC1 | . | 16.9 | 34.2* | . | 7.2 | . | 19.1
COc1ccc(C(=O)O/N=C(/c2ccccc2)c2ccncc2)cc1OC | 1.6 | 13.8 | 73.8* | 2.8 | 6.0 | 3.0 | 80.0*
COc1ccccc1/C=C/C(=O)OCC(=O)NC1CC1 | . | 3.3 | 64.2* | . | 8.2 | . | 63.9*
O=C(COC(=O)c1ccc2ncsc2c1)Nc1ncc(Cl)cc1Cl | -1.0 | 2.2 | 31.1* | 4.0 | -4.2 | -0.4 | 25.2
C=C(C)c1cccc(C(C)(C)NC(=O)NNC(=O)c2ccccc2O)c1 | 0.6 | 1.4 | 35.0* | 4.2 | 18.9 | 2.7 | 29.6
COC(=O)c1cccc(N(CC(=O)NC2CCCC2)C(=O)CNC(=O)c2cccs2)c1 | -1.3 | 2.5 | 3.0 | -1.4 | 1.2 | 0.2 | .
O=C(OCC(=O)c1ccc(Br)s1)c1ccc(O)cc1 | 18.6 | 5.4 | 66.0* | . | 3.5 | . | 61.2*
O=C(Cn1c(NCCO)nc2ccccc21)NCCc1ccccc1 | 4.0 | 0.8 | 2.6 | 2.2 | 4.6 | 2.6 | .
C/C(=N/OC(=O)CC(C)C)c1cc(-c2ccc(Cl)cc2)no1 | 8.1 | -0.5 | 56.8* | -3.7 | 9.1 | -2.9 | 45.3*
COc1cccc(/C=C/C(=O)OCC(=O)NCCc2ccccc2)c1 | 5.0 | -1.7 | 32.4* | 3.2 | 4.1 | -0.3 | 22.8
CC(C)(C)NC(=O)CN(Cc1ccc2c(c1)OCO2)C(=O)CNS(=O)(=O)c1ccccc1 | 10.3 | 3.6 | -2.4 | -1.3 | 1.0 | -0.1 | .
O=C(Cc1ccc(-c2ccccc2)cc1)Nc1ncccc1O | 20.6 | 1.7 | 32.3* | 0.9 | 0.9 | -1.8 | 23.5
COc1cccc(-c2nc3ccc(O)cc3c(=O)o2)c1 | -3.7 | 4.6 | 72.1* | 1.5 | -0.5 | 0.8 | 52.3*
O=C(O)c1cc(N/N=C/c2cccnc2)ccc1Cl | 3.8 | 2.4 | -1.8 | -2.5 | -2.1 | -0.3 | .
Cc1ccc(C)c(NC(=O)CN(C)C(C)C(=O)N2CC(C)CC(C)C2)c1 (stereo unspecified) | . | 4.0 | 0.5 | . | 5.5 | . | .
COC(=O)COc1ccc(C(C2C(=O)CC(C)(C)CC2=O)C2C(=O)CC(C)(C)CC2=O)cc1 | -1.0 | 2.9 | -2.6 | 1.0 | 10.0 | -0.1 | .
Cc1ccc(NC(=O)COC(=O)c2ccco2)cc1S(=O)(=O)N1CCOCC1 | -6.4 | 2.3 | 66.3* | . | -3.2 | . | 60.4*
O=C(Nc1ccc2c(c1)CCC2)c1cccc(S(=O)(=O)N2CCN(c3ccccc3)CC2)c1 | -4.7 | -9.1 | -9.3 | 8.6 | 0.1 | 1.6 | .
O=C(OCC(=O)N1CCc2ccccc21)C1=COCCO1 | 8.1 | 4.1 | 30.0* | -0.3 | 6.8 | -1.7 | 19.2
Cc1nc2cc(C(F)(F)F)ccc2n1CCNc1nc(-c2ccc([N+](=O)[O-])c(Cl)c2)cs1 | 6.2 | 24.1 | 1.0 | 1.5 | 6.1 | 3.1 | .
COc1cccc2[nH]c3c(N4CCN(Cc5ccc6c(c5)OCO6)CC4)ncnc3c12 | 14.6 | . | . | -0.2 | . | 0.6 | .
Cc1ccc(C(=O)NCC(=O)OCC(=O)c2ccc(Cl)s2)cc1 | 7.0 | 2.8 | 7.7 | -3.9 | 3.8 | -2.6 | .
COc1cccc(/C=C/C(=O)OCC(=O)NCC2CCCO2)c1OC (stereo unspecified) | 4.7 | 1.4 | 50.7* | 0.6 | 2.5 | 1.1 | 35.3*
CCS(=O)(=O)N1CCN=C1SCc1cccnc1 | 3.0 | 0.7 | 0.3 | -1.4 | 4.3 | 1.6 | .
SMILES | pPAFAH FP inh | PAFAH1B2 FP inh | PAFAH2 FP inh | PP1 counter | PAFAH1B3 inh | PP5 primary | PAFAH2 FP conf
CCOc1cc(C(=O)N2CCC(CC3CC(c4ccccc4)=NO3)(C(=O)NCc3ccc(OC)cc3)CC2)cc(OCC)c1OCC (stereo unspecified) | 8.4 | 9.4 | 30.5* | 9.0 | -2.2 | 1.0 | -6.3
CC(C)CC(=O)N1CC=CC[C@@H](c2ccc(Cl)cc2)N(Cc2ccc(Cl)cc2)C(=O)[C@@H]1Cc1ccccc1 | . | 0.3 | -0.8 | . | -1.3 | . | .
CCCNC(=O)[C@@H]1CCCN1C(=O)[C@@H]1Cc2ccccc2CN1 | 3.9 | 1.2 | 7.6 | -0.8 | 4.3 | -0.7 | .
O=C(COC(=O)/C=C/c1ccccc1)NC1CCCCC1 | 9.0 | 2.7 | 76.3* | -3.6 | 3.0 | 3.4 | 82.9*
O=C(COc1cccc(C(F)(F)F)c1)Nc1ccccc1N1CCCCC1 | 3.7 | 1.8 | -4.7 | -5.5 | 7.6 | -4.9 | .
COc1ccc(NC(=O)CSc2nnc(-c3ccncc3)o2)c([N+](=O)[O-])c1 | 1.5 | -1.6 | 10.6 | 2.1 | 3.9 | 0.5 | .
CC(=O)c1cccc(NC(=O)COC(=O)CC2CC3CCC2C3)c1 (stereo unspecified) | 19.7 | 16.2 | 74.8* | -2.1 | -1.6 | 4.5 | 62.6*
CC(=O)Oc1cccc(-c2nc3ccccc3c(=O)o2)c1 | 2.6 | -1.8 | 39.6* | -4.3 | 15.5 | -1.5 | 26.6
COc1ccc(/C=C/C(=O)OCC(=O)NCC2CCCO2)cc1 (stereo unspecified) | 4.0 | 3.8 | 36.7* | 1.2 | 6.7 | 2.7 | 29.9*
Cc1cc(N2C(=O)C(O)=C(C(=O)c3cccs3)C2c2cccc(O)c2)no1 (stereo unspecified) | 0.6 | 0.4 | 1.3 | 7.4 | 2.9 | -2.7 | .
COc1ccc(C(=O)OCC(=O)N2CCc3ccccc32)cc1S(=O)(=O)N1CCOCC1 | -2.0 | 4.5 | 67.8* | . | 3.3 | . | 69.2*
COC(=O)CCC(=O)OC1(C)C(=O)C=C2C=C(C3CC3)N(c3cccc(C#N)c3)C=C2C1=O (stereo unspecified) | 8.8 | -3.2 | -1.4 | 3.5 | 8.8 | 3.2 | .
O=C(Cc1ccccc1)c1c[nH]c(C(=O)NCCCn2ccnc2)c1 | 0.9 | . | . | -3.9 | . | 0.0 | .
COc1ccccc1/C=C/C(=O)OCC(=O)NCc1ccco1 | 4.5 | 4.7 | 61.9* | -0.3 | 8.3 | 1.6 | 52.8*
COc1ccc(OCc2nnc(SCC(=O)NC3CC4CCC3C4)o2)cc1 (stereo unspecified) | 4.2 | 6.1 | -6.0 | -1.4 | -0.4 | -1.2 | .
CCCCNC(=O)c1ccccc1NC(=O)c1ccc2c(c1)OCO2 | -5.2 | 4.2 | 47.4* | 0.9 | 8.0 | 3.7 | 38.4*
CCN(CC)S(=O)(=O)c1ccc(C)c(NC(=O)COC(=O)C=C(C)C)c1 | 7.4 | 2.2 | 33.0* | -3.2 | 2.0 | 2.7 | 47.6*
CN(/N=C/c1cc([N+](=O)[O-])ccc1O)c1ccccc1 | 6.9 | -0.2 | 35.1* | 2.1 | 8.3 | -0.3 | 31.0*
Cc1cc2c(cc(C(=O)N3CCC(C(=O)NC4CCCC4)CC3)n2Cc2c(F)cccc2Cl)o1 | -0.6 | 3.7 | 63.8* | 2.2 | -1.9 | 2.0 | 49.4*
O=C(COC(=O)c1c(Cl)cccc1Cl)NCc1cccs1 | 4.0 | 6.3 | -1.3 | . | 1.8 | . | .
CC(C)(C)OC(=O)NCc1ccc(CNC(=O)c2nc[nH]c2C(=O)N2CCN(C(=O)OC(C)(C)C)CC2)cc1 | 4.2 | 4.6 | 8.9 | -3.7 | 1.3 | 0.4 | .
Cc1cc(C)cc(NC(=O)COC(=O)c2ccc(CN3CCCC3=O)cc2)c1 | 14.0 | 4.7 | 86.1* | 0.1 | -1.9 | 2.8 | 85.2*
COc1cc(/C(O)=C(\C#N)c2nc3ccccc3[nH]2)cc(OC)c1OC | . | 3.5 | -0.6 | . | 2.7 | . | .
